Source: PubChem
Platelet DG rel – platelet dense granule release activity; human platelet-rich plasma, SFLLRN dense granule ATP release, luminescence; inhibition, %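 (compounds screened at 7.5 µM in platelet-rich plasma)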; 300,000 compounds, 0.22% hits; AID 1663;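 active = mean replicate score, as percent of positive control, at or above 50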
NTR1 ag – activates human neurotensin receptor 1. 330,000 compounds, 0.17% hits. activation, % at 20 µM. NTR1-U2OS beta-arrestin-GFP spot imaging, agonist mode;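 active = activation at or above 40% of the spot to cytoplasm intensity ratio, with at least 20 cells analyzed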;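 also: 0% = DMSO without peptide and 100% = 100 nM NTR1 peptide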
Target sequence (P30989 whole entry, looked up): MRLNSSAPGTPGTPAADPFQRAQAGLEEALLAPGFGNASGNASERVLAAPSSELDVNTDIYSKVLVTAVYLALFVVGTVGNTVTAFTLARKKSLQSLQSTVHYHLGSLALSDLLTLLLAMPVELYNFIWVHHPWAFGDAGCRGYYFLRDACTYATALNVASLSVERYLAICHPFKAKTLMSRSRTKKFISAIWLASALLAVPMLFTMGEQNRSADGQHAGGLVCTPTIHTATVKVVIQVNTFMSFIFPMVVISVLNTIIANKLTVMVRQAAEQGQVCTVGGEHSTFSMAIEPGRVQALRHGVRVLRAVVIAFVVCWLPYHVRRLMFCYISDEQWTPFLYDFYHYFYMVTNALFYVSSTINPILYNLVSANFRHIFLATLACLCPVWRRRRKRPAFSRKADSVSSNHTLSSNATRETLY
HIF act – HIF pathway transcriptional activation. 300,000 compounds, 0.32% hits. U2OS HRE-luciferase reporter, luminescence; normalized: DMSO 0%, desferrioxamine 100%. activation, % at 7.5 µM (by protocol). AID 1910;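 active = mean activation of at least 10% of the iron chelator positive control signal, with at least half of replicates also reaching 10%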
* marks the source's active call; other numbers are inactive results; x = not tested or not shown. The list is not random: actives were taken first. Their share in the collection is about 0.63%.

SMILES	Platelet DG rel	NTR1 ag	HIF act
COc1ccc(NC(=O)CSc2nc3c(c(=O)[nH]2)CCC3)cc1OC	1	1	12*
CCO[C@H]1OC(C(=O)N2CCN(C)CC2)=C[C@@H](C2CC2)[C@@H]1CCCO	2	0	-1
Oc1c(N=Nc2ccccc2)sc2ccccc12	56*	3	-1
Cc1c(Cl)cccc1NC(=O)c1cc(S(=O)(=O)N2CCOCC2)cn1C	-4	-2	0
C[C@H](O)[C@@]1(O)CC[C@H]2[C@@H]3CC[C@@H]4C[C@H](O)CC[C@]4(C)[C@H]3CC[C@@]21C	1	10	0
O=C(CCNS(=O)(=O)c1ccccc1)N1CCN(c2ccccc2)CC1	1	0	0
Cc1ccc(NC(=O)c2ccnc(C(C)(C)C)c2)cc1	-4	-1	3
CC(C)CN(C(=O)c1cccc([N+](=O)[O-])c1)c1c(N)n(CC(C)C)c(=O)[nH]c1=O	-2	-1	-2
C/C(=N\Nc1ncnc2sc(C)c(C)c12)c1ccccn1	-12	15	96*
O=C1CCC2(C(=O)O)Sc3ccccc3N12 (stereo not given)	-6	-2	-1
O=C(CNC(=O)c1ccccc1Br)N/N=C/c1cccs1	3	0	0
O=Cc1cc(N=Nc2ccccc2Cl)ccc1O	-10	10	17*
O=C(NCc1cccc(C(F)(F)F)c1)c1cc(-c2ccccc2)nn1CC1CC(c2cccnc2)=NO1 (stereo not given)	-6	-1	1
CCCCn1cnc2c(c(-c3ccccc3)c(-c3ccccc3)n2Cc2ccco2)c1=N	2	39	2
Cc1cc(C)cc(C(=O)Nc2nc3ccccc3[nH]2)c1	-3	0	4
COc1cccc(/C=N\NC(=O)c2ccc(Cn3cc(Br)c([N+](=O)[O-])n3)o2)c1O	6	1	18*
COc1ccc(/C=C2\SC(=O)N(CCNC(=O)Cc3coc4cc(C)ccc34)C2=O)cc1OC	0	3	0
O=C(N/N=C/c1cn(-c2ccccc2)nc1-c1cc2ccccc2o1)c1ccncc1	-11	9	1
COc1ccc(-n2nnnc2SCC(=O)N2CCCC2)cc1OC	7	0	0
O=C(COC(=O)CCC(=O)c1ccc(F)cc1)Nc1cccc(S(=O)(=O)N2CCCC2)c1	59*	0	0
CCC(=O)NC(c1ccc(OC)cc1)c1c(O)ccc2ccccc12 (stereo not given)	3	2	1
O=C(/C=C/c1cccs1)NCc1ccccc1	1	0	2
O=[N+]([O-])c1ccc(O)c(/C=N/Nc2nn[nH]n2)c1	-4	0	-1
CN1CCN(C2Cc3ccc(F)cc3Sc3cc(F)c(Cl)cc32)CC1 (stereo not given)	15	17	39*
CC(C)(C)c1csc(NNC(=O)c2ccc(Br)cc2)n1	8	-2	11*
SMILES	Platelet DG rel	NTR1 ag	HIF act
CCCC(=O)NC(c1ccc(OC)cc1)c1ccc2cccnc2c1O (stereo not given)	-1	3	74*
Oc1c(CN2CCOCC2)cc(COCc2ccccc2)c2cccnc12	-27	x	53*
CC1=NOC(=O)/C1=C/c1ccc(-c2ccc(Cl)cc2)o1	x	-1	x
CC1CCCC(C(=O)O)N1C(=O)CCS (stereo not given)	-1	0	-1
N#Cc1ccc(C(=O)OCC(=O)Nc2cccc(S(=O)(=O)NC3=NCCC3)c2)cc1	x	-2	x
O=Cc1cc(N=Nc2cccc(C(=O)O)c2)ccc1O	1	-1	0
CC(=Nc1ccc(O)cc1)c1sc2ccccc2c1O	x	2	1
c1ccc2nc(-c3ccc(N4CCOCC4)cc3)ccc2c1	57*	2	-7
Fc1cc(F)nc(NCc2ccccc2)n1	6	x	0
Cc1c(C(=O)OCC(=O)c2c(N)n(CC(C)C)c(=O)n(C)c2=O)oc2ccccc12	-1	2	-2
COc1cc(/C=N/O)c(Br)cc1OCC(=O)Nc1ccccc1C	-14	1	1
CCc1cc(=O)oc2c(CNCc3ccccc3F)c(O)c(Cl)cc12	-8	0	1
Cc1ccc(S(=O)(=O)N2CCN(C(=O)COC(=O)c3ccccn3)CC2)c(C)c1	-9	0	0
COc1cc(Cl)c(C)cc1NC(=O)CN1C(=O)C2CC=CCC2C1=O (stereo not given)	x	0	x
COc1ccc(O)c(/C=N/NC(=O)c2ccc(OCc3cccc(Br)c3)cc2)c1	-1	0	16*
CN1CCCC(CN2c3ccccc3Sc3ccccc32)C1 (stereo not given)	-1	0	0
COc1ccc(N2C(=O)[C@@H]3C(c4cccnc4)=NO[C@@H]3C2=O)cc1	-19	-1	30*
O=C(Nc1ccccc1F)c1cc(C(=O)Nc2ccccc2F)cc([N+](=O)[O-])c1	-1	0	-1
Cn1c(CCC(=O)O)nc2cc(S(=O)(=O)N3CCCC3)ccc21	x	0	x
CCc1ccc(NC(=O)[C@H](C)NC(=O)C2CCN(C(=O)[C@@H](N)C(C)C)CC2)cc1	-11	1	0
CCC1Oc2ccccc2N(CC(=O)Nc2ccccc2OC)C1=O (stereo not given)	0	-1	225*
COc1ccc(C(=O)N/N=C/c2cc(Br)ccc2O)cc1OC	-1	2	40*
Cc1ccc(-c2nnc(Sc3nc4ccccc4o3)c3ccccc23)cc1	-2	9	94*
Oc1c(C=C2N=c3ccccc3=N2)sc(=S)n1-c1ccccc1	-22	4	22*
CC(C)(C)[C@H]1COC(=O)CC/C=C\C[C@H](CC(=O)N(CCO)Cc2ccccc2)C(=O)N1	x	0	x
SMILES	Platelet DG rel	NTR1 ag	HIF act
COc1ccc(S(=O)(=O)Nc2cccc3c2O[C@H](CN(C)C(=O)Nc2ccc4c(c2)OCO4)[C@@H](C)CN([C@H](C)CO)C3=O)cc1	x	0	x
O=C(N/N=C/c1ccc(Cl)cc1Cl)c1cccc(N2CCCC2=O)c1	17	1	-13
COc1ccc(-n2nc3c(c2NC(=O)C(C)C)CSC3)cc1	-2	-1	1
Cc1nc(SC2CC(=O)N(c3ccccc3)C2=O)n[nH]1 (stereo not given)	-1	2	0
COc1ccc(CNC(=S)N/N=C/c2ccc(O)c(OC)c2)cc1	-2	1	20*
Cc1ccc(C)c(OCCC(=O)NNC(=O)c2ccccc2F)c1	-3	2	0
Cc1ccsc1C(=O)Nc1ccc(OCc2ccccc2)cc1	79*	3	2
CCCNC(=O)C12CCC(C)(C(=O)C1Br)C2(C)C (stereo not given)	x	0	x
COC(=O)c1cc(-c2ccc(Br)cc2)c2c(=O)[nH]c(=O)n(C)c2n1	1	7	0
Cc1ccc2nc(-c3ccncc3)c(Nc3ccccc3)n2c1	2	1	0
N=c1c2c(-c3ccccc3)c(-c3ccccc3)n(Cc3ccco3)c2ncn1Cc1ccco1	-12	42*	1
CCC(=O)NC(c1ccc(OC)cc1)c1cc(Cl)c2cccnc2c1O (stereo not given)	-6	3	23*
COc1ccc(C(CC(=O)Nc2ccccc2OC)n2cccc2)cc1 (stereo not given)	-6	2	152*
c1ccc(-c2n[nH]c(-c3ccccn3)n2)cc1	18	1	2
CC1CCN(Cc2c(C(=O)N/N=C/c3cccc(Cl)c3)nnn2-c2nonc2N)CC1	20	5	-1
CC(=O)Oc1ccc(-c2nc(-c3cccnc3)no2)cc1	79*	0	3
COC(=O)C(NC(=O)c1c(C)nn(C)c1Cl)c1ccccc1 (stereo not given)	5	0	609*
Cc1cc(/C=C2\C(=N)N3N=C(CC(=O)N4CCOCC4)SC3=NC2=O)c(C)n1Cc1ccccc1	-8	-1	0
Cc1ccc2nc(-c3ccncc3)c(NC3CCCC3)n2c1	-9	-1	2
COc1cc2c(cc1OC)-c1cc(N3CCCc4ccccc43)nc(=O)n1CC2	14	0	0
COc1cccc(NC(=O)CN(C)C(=O)c2ccc(S(=O)(=O)Nc3ccccc3C)cc2)c1	x	-1	x
Cc1ccc(C(=O)NC2CC3CCC(C2)N3C)cc1 (stereo not given)	x	-2	x
Cc1nnc(-c2cccc(C(F)(F)F)c2)nc1N1CCOCC1	-1	1	0
CC(Oc1ccc2ccc(=O)oc2c1)C(=O)NCCN1CCOCC1 (stereo not given)	-5	0	61*
